In PubChem BioAssay AID1004 (SRMLSC, 2008) one finds viability data, which are given here for 34 molecules.

Unmarked numbers belong to inactive results. Activity calls are given as the source filed them.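 Rule for the calls: active = viability at 10 µM of 29.74% or lower, 3 SD below the compound median; inactive = the rest.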

The nature of this assay: viability of HCT116 lacking mutant beta-catenin – cell-based, DP diverse set, validation, pilot screen (AID 1004). To be noted: HCT116 (mutant beta-catenin deleted) viability, CellTiter-Glo, 60 h; at 10 µM; hits give low values. On the technique in general: Cellular ATP, detected with luciferase, serves as a proxy for viable cell number.
Regarding `CC1=C2[C@H]3OC(=O)[C@@H](C)[C@@H]3CC[C@@]2(C)C=CC1=O`, the viability is 98%. As for `COC[C@H]1OC(=O)c2coc3c2[C@@]1(C)C1=C(C3=O)C2CCC(=O)[C@@]2(C)C[C@H]1OC(C)=O` (some centres undefined), the figure is 78.1%; as for `NCCc1c[nH]c2ccc(O)cc12`, 100%. Take `N#Cc1nn(-c2c(Cl)cc(C(F)(F)F)cc2Cl)c(N)c1S(=O)C(F)(F)F` (centres undefined): the viability is 92.8%. With `CC(C)(C)[C@]1(O)C[C@@H]2OC(=O)CC23C(=O)O[C@@H]2OC(=O)[C@H](O)C231` (some centres undefined) the figure was 93.5%; with `Nc1ccncc1`, 103%; with `C=CCN1CC[C@]23c4c5ccc(O)c4O[C@H]2C(=O)CC[C@@]3(O)[C@H]1C5`, 96.6%.

For the molecule `C=C(C)[C@H]1CN[C@H](C(=O)O)[C@H]1CC(=O)O`, the viability was 94.1%. As for `CCCCCCCCCCCCCC(=O)O[C@@H]1[C@@H](C)[C@@]2(O)[C@@H](C=C(CO)C[C@]3(O)C(=O)C(C)=C[C@@H]23)[C@@H]2C(C)(C)[C@]12OC(C)=O`, the viability was 82.7%. As for `CC/C(=C(\c1ccccc1)c1ccc(OCCN(C)C)cc1)c1ccccc1`, the figure is 67.6%; as for `CSC(=S)NCc1c[nH]c2ccccc12`, 95%.

Turning to `CCCN1CCC[C@@H]2Cc3cn[nH]c3C[C@H]21`, the viability is 103%. Take `CCCC[C@H]1C(=O)O[C@H](C)[C@H](NC(=O)c2cccc(NC=O)c2OC)C(=O)O[C@@H](C)[C@@H]1OC(=O)CC(C)C`: the viability is 95.2%.

Consider `COC(=O)C(O)C(O)(CCC(C)C)C(=O)OC1C(OC)=CC23CCCN2CCc2cc4c(cc2C13)OCO4` (centres undefined), for which the viability is 30%.

For `CC(=O)O[C@H]1[C@H]2[C@@H](OC(=O)Cc3ccccc3)[C@@H](C)C[C@]2(OC(C)=O)C(=O)/C(C)=C/[C@@H]2[C@H](CC[C@@]13CO3)C2(C)C`, the viability is 89.4%. Regarding `CNc1ccc2oc(C[C@@H]3OC4(CC[C@@H]3C)O[C@H](C(C)C(=O)c3ccc[nH]3)[C@H](C)C[C@H]4C)nc2c1C(=O)O` (some centres undefined), the viability was 9.98% (active).

Turning to `CC(C)c1cc2c(c(O)c1O)[C@@]1(C(=O)O)CCCC(C)(C)[C@@H]1CC2`, the viability is 103%. `O=C1C=C2C=C[C@@H]3C[C@@]2(O1)[C@H]1CCCCN31`: the viability is 86%.

For `O[C@H]1[C@H](O)[C@@H](O)CN2CC[C@H](O)[C@H]12`, the viability is 95.4%. Take `C[C@@H]1CC[C@H]2[C@@H](C)C(=O)O[C@@H]3OC4(C)CC[C@@H]1[C@]32OO4`: the viability was 100%. With `N#CC(C#N)=Cc1ccc([N+](=O)[O-])c(O)c1` the figure was 97.9%; with `C[C@H]1CCC/C=C/C2C[C@H](O)C[C@H]2[C@H](O)/C=C/C(=O)O1` (some centres undefined), 40.4%; with `NCC(CC(=O)O)c1ccc(Cl)cc1` (centres undefined), 103%. As for `O=C1C=CC(=O)C(Cl)=C1`, the figure is 101%; as for `C[C@@H]1O[C@@H](OC2CC(O)C3(CO)C4C(CCC3(O)C2)C2(O)CCC(C3=CC(=O)OC3)C2(C)C[C@H]4O)[C@H](O)[C@H](O)[C@H]1O` (some centres undefined), 128%; as for `COC1=C[C@@H]2[C@@H]3Cc4ccc(OC)c(O)c4[C@]2(CCN3C)CC1=O`, 96.9%. As for `OCC1CCCN2CCCCC12` (centres undefined), the viability is 99.4%. For `O=C1CCC[C@H]2[C@@H]3CCCN4CCC[C@H](CN12)[C@H]34`, the viability was 104%. `CN1C[C@H](CNC(=O)OCc2ccccc2)C[C@@H]2c3cccc4c3c(cn4C)C[C@H]21`: the viability was 80.4%. With `CCN1C[C@@]2(COC)C3[C@@H](OC)[C@H]4C1[C@@]3(C1C[C@]3(O)C(OC)[C@H](O)[C@@]4(OC(C)=O)C1[C@H]3OC(=O)c1ccccc1)[C@H](OC)C[C@H]2O` (some centres undefined) the figure was 99.8%. With `CN(C)[C@@H]1C(=O)C(C(N)=O)=C(O)[C@@]2(O)C(=O)C3=C(O)c4c(O)cccc4[C@@](C)(O)C3CC12` (some centres undefined) the figure was 98.3%; with `CC[C@@]1(O)C(=O)OCc2c1cc1n(c2=O)-c2cc3ccccc3nc2C1`, 24.3% (active). As for `C[C@]12CC[C@@H](O)C[C@@H]1CC[C@@H]1[C@@H]2CC[C@]2(C)C(=O)CC[C@@H]12`, the figure is 98.5%; as for `N#CC(C#N)=Cc1cc(O)c(O)c([N+](=O)[O-])c1`, 101%.

A word on the viability: it is a read-out of living cells in per cent, often relative to untreated cells.
